For nine compounds, growth results are on record in PubChem BioAssay (NCI).

Structures are written as SMILES. The panel holds about 83,000 compounds, 20% with a hit somewhere; the sample as a whole holds those more often.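 Step 1: grow cells in 96-well plates. Step 2: add test compound at a single concentration. Step 3: incubate 48 h. Step 4: record percent growth.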 Unmarked numbers belong to inactive results. Activity calls are given as the source filed them. The calls were made as follows: active = growth percent below 10; inactive = the rest.

Common to all, as to experiment: NCI-60 one-dose screen, 48 h (100 = growth as untreated, 0 = no growth, -100 = all killed)
For assay [1], the system named is HT29 colon. Particulars: 10 µM unless noted.
The subject of assay [2] is SNB-75 CNS. As to conditions: 10 µM unless noted.
Assay [3] relates to SNB-19 CNS. Particulars: 10 µM unless noted.
Assay [4] concerns U251 CNS. Particulars: 10 µM unless noted.
Assay [5] relates to PC-3 prostate. Particulars: 10 µM unless noted.
For assay [6], the system named is SK-MEL-5 melanoma. As to conditions: 10 µM unless noted.
Assay [7] relates to UACC-62 melanoma. Particulars: 10 µM unless noted.
Assay [8] deals with LOX IMVI melanoma. Particulars: 10 µM unless noted.
Assay [9] relates to SK-MEL-28 melanoma. Particulars: 10 µM unless noted.
Assay [10] has as its system EKVX NSCLC. Particulars: 10 µM unless noted.
Assay [11] deals with SN12C renal. As to conditions: 10 µM unless noted.
Assay [12] deals with UO-31 renal. As to conditions: 10 µM unless noted.
For assay [13], the system named is TK-10 renal. Particulars: 10 µM unless noted.
Assay [14] deals with ACHN renal. Particulars: 10 µM unless noted.
For assay [15], the system named is CAKI-1 renal. Particulars: 10 µM unless noted.
For assay [16], the system named is A498 renal. As to conditions: 10 µM unless noted.
Assay [17] relates to CCRF-CEM leukemia. As to conditions: 10 µM unless noted.
Assay [18] deals with MOLT-4 leukemia. As to conditions: 10 µM unless noted.
Assay [19] has as its system SK-MEL-2 melanoma. As to conditions: 10 µM.

Turning to `COc1cc2ncnc(Oc3cccc(NC(=O)Nc4cc(C(C)(C)C(F)(F)F)on4)c3)c2cc1OC`, the growth in assay [1] was 6.54% (active); in assay [2] it was 38.1%; in [3], 74.9%; in assay [4], 50.8%; in assay [5], 35.1%; in [6], 0.0888% (active). For the same compound, the growth in assay [7] was -10.5% (active); in assay [8] it was 0.911% (active); in [9], -3.09% (active); in assay [10], 26.1%; in assay [11] it was 21.1%; in [12], -0.0562% (active). Besides, the growth in assay [13] was -7.18% (active); in assay [14], 3.9% (active); in assay [15], 8.99% (active); in [16], -24.9% (active); in [17], 39.7%; in [18], 13.3%.

For the compound `Cc1ncc(-c2ccnc(Nc3ccc(S(C)(=O)=O)cc3)n2)n1C(C)C`, the growth in assay [1] is -16.6% (active); in [2], -37.9% (active); in [3], 7.36% (active); in [5] it was -11.1% (active); in [6], -55.5% (active); in assay [7], -71.5% (active). The growth is 3.16% (active) in [8]; -41.8% (active) in [9]; -10.5% (active) in assay [10]; 0.723% (active) in assay [11]; -9.24% (active) in assay [12]; -3.89% (active) in [13]. Besides, the growth in assay [14] is 0.0849% (active); in assay [15] it was 9.99% (active); in assay [16] it was -42.6% (active); in [17], 4.05% (active); in assay [18], -32.6% (active).

Consider `OCCNC(=S)Nc1ccc(-c2nc(N3C[C@H]4CC[C@@H](C3)O4)c3cccn3n2)cc1`, for which the growth in assay [1] is 20.1%; in assay [2], -30.4% (active); in assay [3], 0.975% (active); in assay [4], 7.99% (active); in assay [5] it was 9.91% (active); in assay [6] it was -34.8% (active). Also, the growth was -36.5% (active) in [7]; 1.79% (active) in [8]; -5.35% (active) in assay [9]; -21.5% (active) in assay [19]; 1.72% (active) in assay [10]; 2.32% (active) in [11]. The growth was -13.8% (active) in [12]; -28.2% (active) in [13]; 6.16% (active) in [14]; 6.32% (active) in assay [15]; -37.5% (active) in assay [16]; 18.9% in [17].

As for `Cc1cccc(Cl)c1NC(=O)c1cnc(Nc2cc(N3CCOCC3)cc(S(C)(=O)=O)c2)s1`, the growth in [1] was -68% (active); in [2] it was -50.1% (active); in assay [3], 40.5%; in assay [4], 50%; in assay [5], 44.3%; in assay [6], 57.9%. For the same compound, the growth in assay [7] was 41.3%; in assay [8] it was -58.4% (active); in [9] it was 52.6%; in assay [10], 27.7%; in assay [11], 28.6%; in assay [13], -64.6% (active). The growth in assay [14] was -2.99% (active); in [15], -27.7% (active); in [16] it was -13.6% (active); in [17], 72.7%; in [18], 24.8%.

On to `C[C@@H](Nc1cc(F)cc(F)c1)c1cc(C(=O)N(C)C)cc2c(=O)cc(N3CCOCC3)oc12`, for which the growth is 23.9% in assay [1]; -8.61% (active) in [2]; 64.1% in assay [3]; 61.4% in [4]; 29% in assay [5]; 73.2% in [6]. The growth was 11.3% in [7]; 48.2% in [8]; 46.3% in assay [9]; 68.2% in [10]; 52.1% in assay [11]; 24.2% in [12]. Moreover, the growth in assay [13] was 32.8%; in assay [14] it was 49.9%; in [16], -38.1% (active); in assay [17] it was 70.3%; in assay [18] it was 25.3%.

On to `CNC(=O)c1cc(Oc2cccc3nc(Nc4ccc(Cl)c(F)c4)ccc23)ccn1`, for which the growth in assay [1] is 82.5%; in [2], -11.7% (active); in [3], 30.3%; in [4] it was 53.3%; in [5], 66.1%; in [6], 44.8%. In addition, the growth in assay [7] is 52.3%; in [8], 59.6%; in [9], 48.8%; in assay [10], 71.1%; in [11], 63.2%; in [12], 81.6%. The growth is 54.1% in [13]; 87.9% in assay [15]; 83.8% in assay [16]; 91.3% in assay [17]; 69.2% in assay [18].

On to `CC(C)[C@@H]1CC[C@]2(CO2)[C@@H]2C(=O)OCC(C(=O)O)=C[C@H]21`, for which the growth in [1] was -1.49% (active); in [2], 20.7%; in [3] it was 1.78% (active); in [4] it was 1.81% (active); in [5], 22.5%; in [6], -42.8% (active). For the same compound, the growth in assay [7] was -67.1% (active); in assay [8], -31.2% (active); in assay [9], -73.4% (active); in assay [19] it was -65.8% (active); in assay [10], 71.5%; in assay [11] it was 2.26% (active). The growth is 5.96% (active) in assay [12]; 11.6% in [13]; 3.14% (active) in [14]; 6.64% (active) in assay [15]; 0.852% (active) in [17].

`COC1CCC(N2C(=O)CNc3ncc(-c4ccc(C(C)(C)O)nc4)nc32)CC1` (stereo unspecified): the growth in assay [2] was -22.7% (active); in assay [3], 13.5%; in assay [4], 2.23% (active); in [5], 8.06% (active); in assay [6], -45.2% (active); in [7], -21% (active). The growth was 2.43% (active) in assay [8]; -8.74% (active) in [9]; 10.9% in assay [10]; 7.07% (active) in [11]; -10.7% (active) in assay [12]; -13.4% (active) in assay [13]. In addition, the growth in assay [14] is 7.04% (active); in [15], -1.6% (active); in assay [16], -23.8% (active); in [17], 11.4%; in assay [18], 0.972% (active).

Take `COc1cc(Nc2c(C#N)cnc3cc(OCCCN4CCN(C)CC4)c(OC)cc23)c(Cl)cc1Cl`: the growth in [1] was 10.3%; in assay [2], 87.6%; in [3] it was 70.4%; in assay [4], 65%; in assay [5] it was 84.7%; in assay [6], 62.5%. Besides, the growth in assay [7] was 9.83% (active); in [8], 33.1%; in assay [9] it was 19.3%; in assay [10], 54.9%; in assay [11], 51.9%; in assay [12], 38.1%. The growth was 29.8% in assay [13]; 27.3% in [14]; 31% in [15]; 78.3% in [16]; 38.9% in assay [17]; 33.3% in assay [18].
